High-throughput results: PubChem BioAssay, Broad Institute
PRC2 inh: EZH2 (human) methyltransferase inhibition; Q15910; PRC2 H3K27 methylation, DELFIA TRF, 1 h; inhibition, % at 12.5 µM; hit rate 0.35% among 57,000; AID 651548;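 active = mean inhibition of replicates at least 50% and every single replicate also reaching 50%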;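 note: dimethyl H3K27 on biotinylated H3 21-44 peptide detected by antibody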
Large screens that a line does not name were inactive. Many of the other results were omitted from the sample, so hits are more common in it than they were.

CCCCC/C=C\C/C=C\C/C=C\C/C=C\CCCC(=O)NCc1ccc(O)c(OC)c1	none
CCC(=O)Nc1ccc(Cl)c(Cl)c1	none
CN1[C@@H]2CC[C@H]1CC(OC(=O)N1Cc3ccccc3NC1=O)C2 (some centres undefined)	none
CCCCC/C=C/C/C=C/C/C=C/C/C=C/CCCC(=O)Nc1ccc(O)cc1	PRC2 inh 69
O=C(O)c1[nH]c2ccc(Cl)cc2c1CC(=O)N1CCC2(CC1)OCCO2	none
